# “And” between values parts separate entries of the source, which are not always exact repeats. Equal values may be shown once. Results filed as inconclusive are left out. A call without a number means that no potency is given here. The source made the active and inactive calls. Unless noted, the call rests on the fitted dose curve.
# Legend:
# [1] = biological target: Estrogen receptor (Homo sapiens) (UniProt P03372); test: qHTS assay for small molecule agonists of estrogen receptor alpha signaling (AID 588514); further: nearly all actives have a fitted effect of over 70% in size; further: potency means the concentration at half of the fitted maximal effect
# Sequence of Estrogen receptor (Homo sapiens) (P03372 whole entry, looked up): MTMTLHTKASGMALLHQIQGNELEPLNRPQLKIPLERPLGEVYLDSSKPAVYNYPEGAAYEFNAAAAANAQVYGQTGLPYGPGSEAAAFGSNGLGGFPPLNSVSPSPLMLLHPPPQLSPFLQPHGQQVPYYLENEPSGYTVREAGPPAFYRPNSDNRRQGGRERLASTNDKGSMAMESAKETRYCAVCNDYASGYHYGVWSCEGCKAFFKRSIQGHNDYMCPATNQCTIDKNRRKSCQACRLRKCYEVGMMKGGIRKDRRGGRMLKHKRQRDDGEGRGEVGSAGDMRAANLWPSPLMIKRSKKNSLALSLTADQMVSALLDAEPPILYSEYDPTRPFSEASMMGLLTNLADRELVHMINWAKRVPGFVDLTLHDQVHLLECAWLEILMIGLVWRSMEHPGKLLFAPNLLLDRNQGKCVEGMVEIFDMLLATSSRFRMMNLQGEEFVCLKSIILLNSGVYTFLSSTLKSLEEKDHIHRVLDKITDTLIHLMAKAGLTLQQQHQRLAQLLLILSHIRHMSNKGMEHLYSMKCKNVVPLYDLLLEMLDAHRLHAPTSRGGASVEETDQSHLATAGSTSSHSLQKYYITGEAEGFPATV
# Outline: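 ER-alpha-UAS-bla GripTite HEK293 cells, 5000/well in 2% charcoal/dextran-stripped FBS medium, treated with compound titrations 18 h at 37 C. CCF4 beta-lactamase read by fluorescence after 2 h RT; normalised to 20 nM 17-beta-estradiol (100%) and DMSO (0%), Hill fit for EC50 and efficacy.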
# [2] = biological target: Glucocorticoid receptor (Homo sapiens) (UniProt P04150); test: qHTS assay for small molecule antagonists of glucocorticoid receptor signaling (AID 588533; active means well fitted inhibition curve with a large enough effect in the signal ratio, with a control signal flat, not every such curve was filed as active; the % refers to the signal ratio;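 further: cells stimulated with 2 nM dexamethasone as agonist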; further: potency means the concentration at half of the fitted maximal effect)
# Sequence of Glucocorticoid receptor (Homo sapiens) (P04150 whole entry, looked up): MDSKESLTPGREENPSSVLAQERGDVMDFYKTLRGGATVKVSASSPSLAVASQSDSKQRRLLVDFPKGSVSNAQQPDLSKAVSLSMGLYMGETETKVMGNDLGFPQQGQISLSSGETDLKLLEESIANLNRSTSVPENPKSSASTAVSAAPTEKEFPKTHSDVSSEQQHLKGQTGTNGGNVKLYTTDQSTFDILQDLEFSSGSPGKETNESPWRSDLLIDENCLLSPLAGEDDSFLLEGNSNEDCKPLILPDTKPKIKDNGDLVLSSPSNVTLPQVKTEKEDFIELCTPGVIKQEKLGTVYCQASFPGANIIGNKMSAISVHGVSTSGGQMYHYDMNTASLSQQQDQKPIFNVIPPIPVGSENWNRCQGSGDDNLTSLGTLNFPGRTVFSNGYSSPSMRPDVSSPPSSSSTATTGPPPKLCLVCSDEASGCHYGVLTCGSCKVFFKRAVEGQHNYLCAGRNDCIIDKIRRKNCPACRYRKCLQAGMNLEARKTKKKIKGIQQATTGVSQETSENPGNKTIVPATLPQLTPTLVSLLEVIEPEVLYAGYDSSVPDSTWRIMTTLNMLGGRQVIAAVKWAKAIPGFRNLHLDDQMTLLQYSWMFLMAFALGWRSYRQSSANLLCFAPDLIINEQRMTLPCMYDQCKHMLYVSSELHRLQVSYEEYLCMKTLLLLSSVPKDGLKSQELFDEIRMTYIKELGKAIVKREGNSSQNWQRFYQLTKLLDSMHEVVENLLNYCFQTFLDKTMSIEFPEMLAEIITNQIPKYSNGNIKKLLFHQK
# Outline: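 Antagonist-mode qHTS: compound titrations added to GRE-bla HeLa cells, then dexamethasone 2 nM final; 18 h, 37 C. CCF4 FRET fluorescence normalized to dexamethasone and DMSO; IC50 from Hill fit.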
# [3] = qHTS assay for small molecule antagonists of peroxisome proliferator-activated receptor delta signaling (AID 588535; active means well fitted inhibition curve with a large enough effect in the signal ratio, with a control signal flat, not every such curve was filed as active; the % refers to the signal ratio;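 on max response: cells co-treated with a PPAR-delta agonist as stimulator during compound exposure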); conditions: HEK293T PPARd-UAS-bla, beta-lactamase FRET ratio, 18 h; 460 nm channel
# Outline: (§1)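 HEK293T PPAR-delta-UAS-bla cells, 4000/well, 2% charcoal/dextran FBS; 5 h 37 C; cpd titration; 18 h 37 C; CCF4 2 h RT; FI 460/530 nm; Hill fit → IC50, efficacy.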
# [4] = biological target: Peroxisome proliferator-activated receptor delta (Homo sapiens) (UniProt Q03181); test: as above
# Sequence of Peroxisome proliferator-activated receptor delta (Homo sapiens) (Q03181 whole entry, looked up): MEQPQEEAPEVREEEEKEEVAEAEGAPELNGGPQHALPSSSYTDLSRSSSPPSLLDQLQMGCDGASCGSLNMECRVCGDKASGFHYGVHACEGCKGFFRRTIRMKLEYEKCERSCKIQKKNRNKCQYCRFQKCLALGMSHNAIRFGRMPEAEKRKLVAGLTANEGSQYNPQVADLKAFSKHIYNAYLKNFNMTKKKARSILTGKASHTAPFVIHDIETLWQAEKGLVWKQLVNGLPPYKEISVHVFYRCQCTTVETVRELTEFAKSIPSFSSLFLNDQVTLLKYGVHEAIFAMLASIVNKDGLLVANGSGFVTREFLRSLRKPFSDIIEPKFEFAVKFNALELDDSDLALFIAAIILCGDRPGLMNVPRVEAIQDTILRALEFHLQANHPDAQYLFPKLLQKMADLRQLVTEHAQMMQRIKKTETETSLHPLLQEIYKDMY
# Outline: as §1
# [5] = biological target: Peroxisome proliferator-activated receptor gamma (Homo sapiens) (UniProt P37231); test: qHTS assay for small molecule agonists of peroxisome proliferator-activated receptor gamma signaling (AID 588536; active means well fitted curve in the direction sought with a large enough effect in the signal ratio, with a control signal flat, not every such curve was filed as active; the % refers to the signal ratio)
# Sequence of Peroxisome proliferator-activated receptor gamma (Homo sapiens) (P37231 whole entry, looked up): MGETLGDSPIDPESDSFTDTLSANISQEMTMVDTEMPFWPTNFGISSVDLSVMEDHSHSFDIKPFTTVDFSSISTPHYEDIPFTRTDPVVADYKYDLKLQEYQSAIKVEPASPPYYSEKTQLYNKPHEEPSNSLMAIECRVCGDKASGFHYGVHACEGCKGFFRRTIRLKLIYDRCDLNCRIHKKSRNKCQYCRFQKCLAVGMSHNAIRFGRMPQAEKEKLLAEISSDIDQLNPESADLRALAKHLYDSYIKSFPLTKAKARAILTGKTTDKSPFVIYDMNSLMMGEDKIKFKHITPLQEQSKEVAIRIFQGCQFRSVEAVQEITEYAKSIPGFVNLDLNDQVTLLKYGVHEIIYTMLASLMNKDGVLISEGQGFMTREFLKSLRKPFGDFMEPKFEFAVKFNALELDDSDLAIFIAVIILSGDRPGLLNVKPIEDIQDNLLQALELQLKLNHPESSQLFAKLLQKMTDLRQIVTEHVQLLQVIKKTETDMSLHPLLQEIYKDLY
# Outline: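 PPAR-gamma-UAS-bla HEK293 cells in medium with 1% charcoal/dextran-treated FBS were exposed to compounds for 16 h at 37 C. Beta-lactamase activity was read with CCF4 substrate (405 nm excitation, 460/530 nm emission).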
# [6] = biological target: Vitamin D3 receptor (Homo sapiens) (UniProt P11473); test: qHTS assay for small molecule antagonists of vitamin D receptor signaling (AID 588541);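 further: receptor activated by calcitriol during compound treatment; series mostly up to about 77 µM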
# Sequence of Vitamin D3 receptor (Homo sapiens) (P11473 whole entry, looked up): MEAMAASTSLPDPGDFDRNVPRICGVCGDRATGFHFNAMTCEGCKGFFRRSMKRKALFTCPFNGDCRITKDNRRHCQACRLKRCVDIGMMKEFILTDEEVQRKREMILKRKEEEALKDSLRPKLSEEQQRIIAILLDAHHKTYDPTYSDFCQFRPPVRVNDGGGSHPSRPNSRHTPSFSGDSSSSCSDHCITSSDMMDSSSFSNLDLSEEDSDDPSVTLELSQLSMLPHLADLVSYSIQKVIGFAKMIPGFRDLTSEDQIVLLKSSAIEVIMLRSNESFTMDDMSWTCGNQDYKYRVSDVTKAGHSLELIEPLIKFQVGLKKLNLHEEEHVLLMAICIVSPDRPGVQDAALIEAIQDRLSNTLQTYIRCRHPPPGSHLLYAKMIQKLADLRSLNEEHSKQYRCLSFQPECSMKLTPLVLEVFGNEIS
# Outline: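 Antagonist-mode beta-lactamase reporter assay: HEK293T VDR-UAS-bla cells were exposed to titrated compound alongside 1-alpha,25-dihydroxyvitamin D3 at 3 nM final for 16 h. Values were normalized to the 50 nM agonist control and DMSO basal, with IC50 and efficacy from Hill equation fits.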
# [7] = biological target: Vitamin D3 receptor (Homo sapiens) (UniProt P11473); test: qHTS assay for small molecule agonists of vitamin D receptor signaling (AID 588543)
# Outline: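 qHTS in agonist mode: compound titrations stimulate a VDR-driven β-lactamase reporter in HEK293T cells over 16 h at 37 °C. Response normalized to 50 nM 1α,25-dihydroxyvitamin D3 = 100%, DMSO = 0%; Hill fitting gives EC50 and maximal response.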
# [8] = qHTS assay for small molecule agonists of retinoid X receptor alpha signaling (AID 588544); conditions: HEK293T RXRa-UAS-bla, beta-lactamase reporter, 18 h; 530 nm emission
# [9] = biological target: Retinoic acid receptor RXR-alpha (Homo sapiens) (UniProt P19793); test: as above
# Sequence of Retinoic acid receptor RXR-alpha (Homo sapiens) (P19793 whole entry, looked up): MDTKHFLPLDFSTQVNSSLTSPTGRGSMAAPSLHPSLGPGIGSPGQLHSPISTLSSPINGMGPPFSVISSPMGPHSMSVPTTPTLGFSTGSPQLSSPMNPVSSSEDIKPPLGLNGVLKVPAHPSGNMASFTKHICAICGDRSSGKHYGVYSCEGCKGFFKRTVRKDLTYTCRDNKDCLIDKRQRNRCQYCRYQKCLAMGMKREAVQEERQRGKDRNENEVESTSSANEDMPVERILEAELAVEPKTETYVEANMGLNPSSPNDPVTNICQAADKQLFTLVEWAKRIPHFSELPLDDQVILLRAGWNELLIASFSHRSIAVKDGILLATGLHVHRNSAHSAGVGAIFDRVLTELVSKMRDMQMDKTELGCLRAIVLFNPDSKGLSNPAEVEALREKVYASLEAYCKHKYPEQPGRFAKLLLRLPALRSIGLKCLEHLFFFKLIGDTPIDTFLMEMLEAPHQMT
# [10] = biological target: Thyroid hormone receptor beta (Homo sapiens) (UniProt P10828); test: qHTS assay for small molecule agonists of thyroid hormone receptor beta signaling (AID 588545)
# Sequence of Thyroid hormone receptor beta (Homo sapiens) (P10828 whole entry, looked up): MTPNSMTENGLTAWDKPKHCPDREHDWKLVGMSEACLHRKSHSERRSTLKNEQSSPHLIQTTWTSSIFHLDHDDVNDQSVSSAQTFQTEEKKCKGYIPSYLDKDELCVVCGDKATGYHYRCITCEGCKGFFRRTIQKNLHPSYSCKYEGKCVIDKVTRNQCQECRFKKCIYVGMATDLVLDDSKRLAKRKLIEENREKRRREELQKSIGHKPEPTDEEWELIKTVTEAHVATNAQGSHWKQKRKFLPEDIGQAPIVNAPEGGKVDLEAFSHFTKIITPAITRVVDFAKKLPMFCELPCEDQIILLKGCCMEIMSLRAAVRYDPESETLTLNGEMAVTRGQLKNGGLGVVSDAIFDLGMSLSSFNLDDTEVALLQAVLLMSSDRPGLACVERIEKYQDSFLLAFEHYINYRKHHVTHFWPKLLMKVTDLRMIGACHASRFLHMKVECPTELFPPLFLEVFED
# Outline: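 Stimulation of a TR-driven beta-lactamase reporter was quantified in GripTite HEK 293 cells. Compound series ran for 18 hrs; curves were normalized to T3 and DMSO controls and fitted to yield EC50.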
# [11] = qHTS assay for small molecule antagonists of retinoid X receptor alpha signaling (AID 588546; active means well fitted inhibition curve with a large enough effect in the signal ratio, with a control signal flat, not every such curve was filed as active; the % refers to the signal ratio; further: potency means the concentration at half of the fitted maximal effect;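 on max response: cells stimulated with 9-cis-retinoic acid as agonist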); conditions: HEK293T RXRa-UAS-bla, beta-lactamase ratio, antagonist mode; measured here: W530 green channel, cytotoxicity proxy
# Outline: (§2)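 Beta-lactamase reporter inhibition, read as CCF4 fluorescence ratio (ex 405, em 460/530 nm) after 2 h at RT. HEK293T UAS-bla cells, 2500/well, were stimulated with 9-cis-RA at 500 or 100 nM final alongside test compound for 18 h at 37 C.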
# [12] = biological target: Retinoic acid receptor RXR-alpha (Homo sapiens) (UniProt P19793); test: as above; conditions: HEK293T RXRa-UAS-bla, beta-lactamase ratio, antagonist mode
# Outline: as §2
# [13] = biological target: DNA dC->dU-editing enzyme APOBEC-3G (Homo sapiens) (UniProt Q9HC16); test: qHTS for inhibitors of Vif-A3G interactions: Validation (AID 588379; active means well fitted curve in the direction sought with a large enough effect; an effect the other way counts as inactive or inconclusive)
# Sequence of DNA dC->dU-editing enzyme APOBEC-3G (Homo sapiens) (Q9HC16 whole entry, looked up): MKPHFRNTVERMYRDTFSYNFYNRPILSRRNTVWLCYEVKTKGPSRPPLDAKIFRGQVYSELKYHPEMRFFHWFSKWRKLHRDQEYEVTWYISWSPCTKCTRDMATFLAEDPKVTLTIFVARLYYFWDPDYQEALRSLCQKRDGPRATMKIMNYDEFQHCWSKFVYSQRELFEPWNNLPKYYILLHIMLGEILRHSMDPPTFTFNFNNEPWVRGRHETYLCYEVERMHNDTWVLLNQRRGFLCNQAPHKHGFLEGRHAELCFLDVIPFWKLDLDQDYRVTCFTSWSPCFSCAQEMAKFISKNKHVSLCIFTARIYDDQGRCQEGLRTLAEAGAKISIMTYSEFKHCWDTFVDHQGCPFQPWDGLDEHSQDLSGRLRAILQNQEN
# Outline: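 HeLa cells stably expressing Vif and A3G-eYFP, 700 cells/well, incubated overnight at 37 deg C, then exposed to compound overnight at 37 deg C. Inhibition of Vif-mediated degradation read as increased yellow fluorescence (Ex 488/Em 500-530) by laser-scanning cytometry.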
# [14] = biological target: Estrogen receptor (Homo sapiens) (UniProt P03372); test: qHTS assay for small molecule antagonists of estrogen receptor alpha signaling (AID 588513; active means well fitted curve in the direction sought with a large enough effect in the signal ratio, with a control signal flat, not every such curve was filed as active; the % refers to the signal ratio)
# Outline: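 Cells were plated at 5000/well and incubated 4 h at 37 C. Compounds were added as 1:2 dilution series, duplicates. 17-beta-estradiol (0.5nM final) was added for 18 h before CCF4 detection.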
# [15] = biological target: Bile acid receptor (Homo sapiens) (UniProt Q96RI1); test: qHTS assay for small molecule antagonists of farnesoid X receptor signaling (AID 588526)
# Outline: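 Beta-lactamase reporter antagonist mode: HEK293T FXR-UAS-bla cells, titrated compound, CDCA stimulation, 16 h 37 C, CCF4 dye 2 h RT. Data normalized to CDCA 50 uM and DMSO; Hill-fit IC50.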
# [16] = biological target: Glucocorticoid receptor (Homo sapiens) (UniProt P04150); test: qHTS assay for small molecule agonists of glucocorticoid receptor signaling (AID 588532; active means well fitted curve in the direction sought with a large enough effect in the signal ratio, with a control signal flat; the % refers to the signal ratio); conditions: HeLa MMTV-bla, beta-lactamase ratio, agonist, 18 h; stronger effect = higher value; percent of dexamethasone control, DMSO zero
# Outline: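 Quantitative HTS using CellSensor MMTV-bla HeLa cells in charcoal/dextran-treated serum; compounds tested up to 92 uM. After 18 h at 37 C, CCF4 dye reported reporter induction.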
# [17] = biological target: Androgen receptor (Homo sapiens) (UniProt P10275); test: qHTS assay for small molecule agonists of androgen receptor signaling (AID 588515; active means well fitted curve in the direction sought with a large enough effect in the signal ratio, with a control signal flat; the % refers to the signal ratio); conditions: AR-UAS-bla HEK293, beta-lactamase ratio, agonist 16 h; stronger effect = higher value
# Sequence of Androgen receptor (Homo sapiens) (P10275 whole entry, looked up): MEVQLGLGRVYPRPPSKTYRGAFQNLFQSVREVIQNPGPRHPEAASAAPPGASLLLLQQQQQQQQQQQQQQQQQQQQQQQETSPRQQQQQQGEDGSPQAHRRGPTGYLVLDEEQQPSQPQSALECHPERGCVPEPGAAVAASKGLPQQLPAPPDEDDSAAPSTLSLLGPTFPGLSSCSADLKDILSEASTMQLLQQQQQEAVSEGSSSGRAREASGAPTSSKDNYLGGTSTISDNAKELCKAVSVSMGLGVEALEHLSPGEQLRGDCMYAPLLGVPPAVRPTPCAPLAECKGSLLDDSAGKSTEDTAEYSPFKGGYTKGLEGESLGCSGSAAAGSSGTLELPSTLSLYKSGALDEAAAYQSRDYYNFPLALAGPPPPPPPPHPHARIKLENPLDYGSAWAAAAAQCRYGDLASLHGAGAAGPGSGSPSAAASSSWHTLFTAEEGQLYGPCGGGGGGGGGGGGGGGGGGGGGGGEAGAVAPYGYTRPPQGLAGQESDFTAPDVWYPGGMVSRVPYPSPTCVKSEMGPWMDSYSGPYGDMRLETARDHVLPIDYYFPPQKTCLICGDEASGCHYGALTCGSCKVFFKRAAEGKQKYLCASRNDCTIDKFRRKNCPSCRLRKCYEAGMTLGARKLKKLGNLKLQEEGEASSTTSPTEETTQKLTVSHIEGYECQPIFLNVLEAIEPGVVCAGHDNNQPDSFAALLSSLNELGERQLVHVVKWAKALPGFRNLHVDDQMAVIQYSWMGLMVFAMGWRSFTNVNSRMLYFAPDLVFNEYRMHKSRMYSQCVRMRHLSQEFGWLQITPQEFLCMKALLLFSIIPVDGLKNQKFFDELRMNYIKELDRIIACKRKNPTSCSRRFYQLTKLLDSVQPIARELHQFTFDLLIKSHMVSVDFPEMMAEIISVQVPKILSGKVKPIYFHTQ
# Outline: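 EC50 and efficacy came from Hill fits of titrations (up to 92 uM) normalized to 30 nM R1881 as 100% and DMSO as 0%. Compound exposure was 16 h at 37 C on AR-UAS-bla HEK293 cells, with a 405/460/530 nm CCF4 fluorescence read.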
# [18] = biological target: Androgen receptor (Homo sapiens) (UniProt P10275); test: qHTS assay for small molecule antagonists of androgen receptor signaling (AID 588516; active means well fitted curve in the direction sought with a large enough effect in the signal ratio, with a control signal flat, not every such curve was filed as active; the % refers to the signal ratio; further: potency means the concentration at half of the fitted maximal effect)
# Outline: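 Antagonist-mode qHTS: inhibition of R1881 (10 nM)-driven beta-lactamase expression in GripTite HEK 293 cells is measured after 16 h; values are Hill-derived IC50s normalized between R1881 and DMSO wells.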
# [19] = biological target: Peroxisome proliferator-activated receptor gamma (Homo sapiens) (UniProt P37231); test: qHTS assay for small molecule antagonists of peroxisome proliferator-activated receptor gamma signaling (AID 588537; active means well fitted inhibition curve with a large enough effect in the signal ratio, with a control signal flat, not every such curve was filed as active; the % refers to the signal ratio; further: potency means the concentration at half of the fitted maximal effect)
# Outline: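 Antagonist mode, beta-lactamase reporter in HEK293; charcoal/dextran FBS 1%; 3000 cells/well, 37 C 6-6.5 h; cpd titration + rosiglitazone 50 nM final, 16 h 37 C; CCF4, 2 h RT; 460/530 nm; Hill fit → IC50, efficacy.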
# [20] = qHTS for Inhibitors of ATXN expression: Validation (AID 588378; active means well fitted curve in the direction sought with a large enough effect; an effect the other way counts as inactive or inconclusive; further: nearly all actives have a fitted effect of over 75% in size; further: potency means the concentration at half of the fitted maximal effect)
# Outline: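 Validation of ATXN2 expression inhibitors uses a cell-based luciferase fusion reporter in HEK293 cells, with 24 h compound exposure and paired viability (fluorescence) and reporter (luminescence) end-point reads.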
smiles,measurement,setting,value
O=C(O)CC(O)(CC(=O)O)C(=O)O,Potency,[1],inactive
same,Potency,[2],inactive
same,max response,[3],-9.3% and -1.59% and -15.8%
same,outcome,[4],inactive
same,outcome,[5],inactive
same,outcome,[6],inactive
same,outcome,[7],inactive
same,max response,[8],2.81% and -9.62% and -10.5%
same,outcome,[9],inactive
same,outcome,[10],inactive
same,max response,[11],-2.45% and -5.52% and -2.31%
same,max response,[12],-0.99% (inactive) and 3.25% (inactive) and -0.625% (inactive)
Cc1ccc(OC[C@H](O)[C@H](C)NC(C)C)c2c1CCC2,outcome,[13],inactive
CC(=O)C1=C(O)C=C2Oc3c(C(C)=O)c(O)c(C)c(O)c3[C@]2(C)C1=O,outcome,[13],inactive
COC(C)=O,outcome,[14],inactive
same,Potency,[1],inactive
same,outcome,[15],inactive
same,activation,[16],-4.63% (inactive)
same,Potency,[2],inactive
same,max response,[3],27.1%
same,outcome,[4],inactive
same,outcome,[5],inactive
same,max response,[8],-9.31%
same,outcome,[9],inactive
same,outcome,[10],inactive
same,max response,[11],-2.37%
same,max response,[12],11.4% (inactive)
CCCCCCCCCC(=O)O,activation,[17],-19.5% (inactive) and -1.38% (inactive)
same,Potency,[18],inactive
same,activation,[16],-0.446% (inactive)
same,Potency,[2],inactive
same,max response,[3],24%
same,outcome,[4],inactive
same,outcome,[6],inactive
same,outcome,[7],inactive
same,max response,[8],6.89% and 0.0203%
same,outcome,[9],inactive
same,outcome,[10],inactive
same,max response,[11],6.37% and -10.5%
same,max response,[12],-2.15% (inactive) and -5.65% (inactive)
C=Cc1ccccc1,outcome,[14],inactive
same,Potency,[1],inactive
same,max response,[3],-7.04% and -9%
same,outcome,[4],inactive
same,outcome,[5],inactive
same,Potency,[19],inactive
same,outcome,[6],inactive
same,outcome,[7],inactive
same,max response,[8],-4.91%
same,outcome,[9],inactive
same,max response,[11],-10.4% and -6.3%
same,max response,[12],1.17% (inactive) and -1.22% (inactive)
CCc1ccccc1OC[C@@H](O)CN[C@H]1CCCc2ccccc21,outcome,[13],inactive
CC(=O)S[C@@H]1CC2=CC(=O)CC[C@]2(C)[C@H]2CC[C@@]3(C)[C@@H](CC[C@@]34CCC(=O)O4)[C@H]12,Potency,[1],inactive
same,activation,[16],-13.6% (inactive)
same,Potency,[19],39.8 µM (active)
same,outcome,[10],inactive
COc1cc(C[C@H]2C(=O)OC[C@@H]2Cc2ccc(OC)c(OC)c2)ccc1O,outcome,[13],inactive
NCCCC(=O)O,Potency,[20],inactive
same,outcome,[13],inactive
COc1ccc2[nH]c(=O)c3c(c2c1)OC(C)(C)C=C3,outcome,[13],inactive
CN[C@H]1CC[C@@H](c2ccc(Cl)c(Cl)c2)c2ccccc21,Potency,[20],14.1 µM (active)
CCCCCCCC/C=C\CCCCCCCC(=O)OC[C@@H](O)[C@H]1OC[C@H](O)[C@H]1O,Potency,[1],2 µM (active)
same,Potency,[2],inactive
same,max response,[3],-7.22%
same,outcome,[4],inactive
same,outcome,[5],inactive
same,outcome,[6],inactive
same,outcome,[7],inactive
same,max response,[8],-2.66%
same,outcome,[9],inactive
same,outcome,[10],inactive
same,max response,[11],-8.17%
same,max response,[12],-13.5% (inactive)
CN(C)Cc1ccccc1,activation,[17],-4.67% (inactive)
same,activation,[16],-2.09% (inactive)
same,Potency,[2],inactive
same,max response,[3],-30.1%
same,outcome,[4],inactive
same,outcome,[5],inactive
same,Potency,[19],inactive
same,outcome,[6],inactive
same,max response,[8],-2.82%
same,outcome,[9],inactive
same,outcome,[10],inactive
same,max response,[11],-2.86%
same,max response,[12],-1.44% (inactive)
O=S(=O)(c1ccccc1)N(CC(F)(F)F)c1ccc(C(O)(C(F)(F)F)C(F)(F)F)cc1,Potency,[1],inactive
same,Potency,[18],44.7 µM (active)
same,activation,[16],3.66% (inactive)
same,Potency,[2],39.8 µM (active)
same,max response,[3],-29.6%
same,outcome,[4],inactive
same,max response,[8],-15.6%
same,outcome,[9],inactive
same,outcome,[10],inactive
same,max response,[11],-56.3%
same,Potency,[12],12.6 µM (active)
CN(C)CCCn1cc(C2=C(c3c[nH]c4ccccc34)C(=O)NC2=O)c2ccccc21,outcome,[13],inactive

# — PubChem BioAssay (NCATS)
